{"source": "the supplement of paper PMC8728848", "binders": {"B1": {"name": "CcfD (Bacteroides vulgatus), A6KYX8 (protein)", "chain": "MKYKNYFKSIIYLALGAFTLGSCEDFLDRQEDEKLTFDKIWESRNTTQQYWLNAMSFLPNENGSLQGDTEPYLGASDECTIAYDRQYRWINFGTWNPSQVPYYKMDHYYKGIRECNIFLQNVYKCSDPLVTKDQLDEWYWQTRFARAYYYFLMMRDYGPVFLLGDDLLDFTASTEELYRPRNTWDQCVNYVVSEMTQCAESGVVLQQSDLPAAKWGLATVGTCHAVISRLLLYSARPLFNGNKLYSTVKNPDAPDFPELSGVKLFPELDNTKWQKAAEAAKKLIDNPCYELYRAGNDNPYEDYYGVTHETWNKELIWTDRYNGLFSWGVGTVPTGVAGTAYGAVGPTQALVDAYAMNTGWYPITGYEADGTPIVEPLSGYELASELEKSSWIYPSGGWSNKADFEIEAPNMYKDREPRFYVTVFFGGNQWLHGNSATSISFAKGGNGNKSHDYPKSGYLCNRFYDHKLNSSEGQWGNITFPVFRLGEIYLNFIEAVLECKKNGVALDPSYEALAMEKWADLRKRAGLDPITSIYGQVSTEELIQLCRKERQIELAFERHRYFDTRTWMIATQTDNGKMYGMNTSCPLDAGMKGTETPDGFWERTAFETRVFQNKHYLYPFSQRELDRNKLLTQNYGW"}}, "assay_in_all_cases": "glycan array binding signal (z-score within array); higher = stronger binding", "conditions_in_all_cases": "glycan notation: IUPAC condensed, linker removed", "key": {"[1]": {"biological_target": "Neu5Ac(a2-3)Gal(b1-3)GalNAc(b1-4)Gal(b1-4)Glc", "summary_of_the_method": "(§1)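 The binding signal is a Z-score computed within each array and averaged over linkers. Arrays of the same protein sequence at different concentrations or buffers were also averaged together. Data originate from 3228 arrays in the Consortium for Functional Glycomics database, kept only where the protein sequence was available.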"}, "[2]": {"biological_target": "Neu5Ac(a2-3)Gal(b1-3)GalNAc(b1-4)[Neu5Ac(a2-3)]Gal(b1-4)Glc", "summary_of_the_method": "as §1"}, "[3]": {"biological_target": "Neu5Ac(a2-3)Gal(b1-3)GlcNAc(b1-2)Man(a1-3)[GlcNAc(b1-4)][Neu5Ac(a2-3)Gal(b1-3)GlcNAc(b1-2)Man(a1-6)]Man(b1-4)GlcNAc(b1-4)GlcNAc", "summary_of_the_method": "as §1"}, "Neu5Ac(a2-3)Gal(b1-4)Glc": {"biological_target": "Neu5Ac(a2-3)Gal(b1-4)Glc", "summary_of_the_method": "as §1"}, "[4]": {"biological_target": "Neu5Ac(a2-3)Gal(b1-4)GlcNAc(b1-3)Gal(b1-4)GlcNAc(b1-3)GalNAc", "summary_of_the_method": "as §1"}, "[5]": {"biological_target": "Neu5Ac(a2-3)Gal(b1-4)GlcNAc(b1-3)Gal(b1-4)GlcNAc(b1-3)[Neu5Ac(a2-3)Gal(b1-4)GlcNAc(b1-3)Gal(b1-4)GlcNAc(b1-6)]GalNAc", "summary_of_the_method": "as §1"}, "[6]": {"biological_target": "Neu5Ac(a2-3)Gal(b1-4)GlcNAc(b1-6)[Neu5Ac(a2-3)Gal(b1-3)]GalNAc", "summary_of_the_method": "as §1"}, "[7]": {"biological_target": "Neu5Ac(a2-3)Gal(b1-4)[Fuc(a1-3)]GlcNAc(b1-3)GalNAc", "summary_of_the_method": "as §1"}, "[8]": {"biological_target": "Neu5Ac(a2-6)Gal(b1-4)GlcNAc(b1-2)Man(a1-6)[Gal(b1-4)GlcNAc(b1-2)Man(a1-3)]Man(b1-4)GlcNAc(b1-4)GlcNAc", "summary_of_the_method": "as §1"}, "[9]": {"biological_target": "Neu5Ac(a2-6)Gal(b1-4)GlcNAc(b1-2)Man(a1-6)[GlcNAc(b1-2)Man(a1-3)]Man(b1-4)GlcNAc(b1-4)GlcNAc", "summary_of_the_method": "as §1"}, "[10]": {"biological_target": "Neu5Ac(a2-6)Gal(b1-4)GlcNAc(b1-3)Gal(b1-4)GlcNAc(b1-6)[Gal(b1-3)]GalNAc", "summary_of_the_method": "as §1"}, "[11]": {"biological_target": "Neu5Ac(a2-6)GlcNAc(b1-4)GlcNAc", "summary_of_the_method": "as §1"}, "[12]": {"biological_target": "Neu5Ac(a2-8)Neu5Ac(a2-8)Neu5Ac(a2-3)Gal(b1-4)Glc", "summary_of_the_method": "as §1"}, "[13]": {"biological_target": "Neu5Ac(a2-8)Neu5Ac(a2-8)Neu5Ac(a2-3)[GalNAc(b1-4)]Gal(b1-4)Glc", "summary_of_the_method": "as §1"}, "[14]": {"biological_target": "Neu5Gc(a2-8)Neu5Gc(a2-6)Gal(b1-4)GlcNAc", "summary_of_the_method": "as §1"}}, "note": "The sample as a whole holds a higher share of the strongest signals than the screen did."}
{"binder": "B1", "values": [{"measurement": "glycan array binding signal (z-score)", "setting": "[1]", "result": -0.17}, {"measurement": "glycan array binding signal (z-score)", "setting": "[2]", "result": 2.47}, {"measurement": "glycan array binding signal (z-score)", "setting": "[3]", "result": -0.526}, {"measurement": "glycan array binding signal (z-score)", "setting": "Neu5Ac(a2-3)Gal(b1-4)Glc", "result": -0.589}, {"measurement": "glycan array binding signal (z-score)", "setting": "[4]", "result": -0.693}, {"measurement": "glycan array binding signal (z-score)", "setting": "[5]", "result": -0.429}, {"measurement": "glycan array binding signal (z-score)", "setting": "[6]", "result": 5}, {"measurement": "glycan array binding signal (z-score)", "setting": "[7]", "result": -0.078}, {"measurement": "glycan array binding signal (z-score)", "setting": "[8]", "result": 6.49}, {"measurement": "glycan array binding signal (z-score)", "setting": "[9]", "result": 7}, {"measurement": "glycan array binding signal (z-score)", "setting": "[10]", "result": -0.841}, {"measurement": "glycan array binding signal (z-score)", "setting": "[11]", "result": 0.582}, {"measurement": "glycan array binding signal (z-score)", "setting": "[12]", "result": -0.871}, {"measurement": "glycan array binding signal (z-score)", "setting": "[13]", "result": -0.556}, {"measurement": "glycan array binding signal (z-score)", "setting": "[14]", "result": -1.1}]}
